Experimental data as given in PubChem BioAssay AID1063 (University of Pittsburgh Molecular Library Screening Center, 2008).
Screen size: about 200,000 compounds; about 18,000 (9%) were called active. The list comes from a sample in which actives are over-represented; it also holds similar structures and randomly drawn compounds. Values without a mark were called inactive. Cut-off read from the data, not from the text of the source: active = inhibition above about 50%; inactive = the rest.

Experiment: Leishmania major promastigote growth inhibition, primary screen (AID 1063);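 note: promastigotes grown with compound for 44 hours at 28 °C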
Conditions: Leishmania major promastigotes, resazurin fluorescence viability; at 10 µM; stronger effect = higher value

Compound	inhibition
CCC1CCCCN1CCCNC(=O)C1CCC(Cn2c(=O)[nH]c3ccccc3c2=O)CC1 (stereo not drawn)	-4.5%
Cc1cc(C)nc(SCC(=O)N(C)C)n1	-4.86%
COCc1c(C(=O)OCc2c(C)noc2C)oc2ccccc12	-3.77%
CNc1[nH]ncc1[N+](=O)[O-]	-7.01%
CCCCn1ccnc1C(=O)c1cccc(S(=O)(=O)N2c3ccccc3CC2C)c1 (stereo not drawn)	0.6%
CC1Cc2ccccc2N1C(=O)CSc1nnc(C2CC2)n1C (stereo not drawn)	14.8%
N#C/C=C(/c1ccc(F)cc1)N1CCOCC1	1.16%
COc1ccccc1CC(=O)Nc1ccc([N+](=O)[O-])cc1OC	-0.93%
c1ccc2c(c1)CSc1sccc1C2=C1CCNCC1	58.3% (active)
Cc1cc(C)n2nc(C(=O)N(C)C(c3ccccc3)c3ccccc3)nc2n1	0.1%
CSc1ccccc1NC(=O)Cc1ccc(Br)cc1	53.5% (active)
Cc1cccc(-n2c(C)cc(/C=N/NC(N)=S)c2C)c1	79.6% (active)
S=c1[nH]nc(-c2ccccc2)n1/N=C/c1c[nH]c2ccccc12	54.7% (active)
Cc1ccc(C(=O)NCCNC(=O)c2ccccc2)cc1	30.8%
CCCCNC(=O)CCn1c(=O)c2ccccc2n(Cc2cc(C)ccc2C)c1=O	58% (active)
CCc1c(SCCC(=O)O)nc2ccccc2c1C	-1.78%
COc1ccc(C/C(C)=N/NC(=O)c2cc(C)oc2C)cc1	2.67%
O=C(O)c1ccccc1-c1ccccc1C(=O)Nc1nccs1	-1.78%
COc1ccc(S(=O)(=O)NCC2CCCN(C(=O)c3occc3C)C2)cc1 (stereo not drawn)	-1.89%
Cc1ccnc(N2CCCC(C(=O)Nc3cc(F)ccc3C)C2)n1 (stereo not drawn)	-1.61%
CCO[C@H]1OC(C(=O)N2CCN(Cc3ccccc3)CC2)=C[C@@H](c2cn(C(C)=O)c3ccccc23)[C@@H]1CCCO	71.4% (active)
O=C(C1CCCO1)N(c1ccc(F)cc1)C1C=CS(=O)(=O)C1 (stereo not drawn)	-5.34%
CNC(=O)c1ccsc1NC(=O)c1ccc(S(=O)(=O)N2CCc3ccccc32)cc1	89.2% (active)
CSc1ccc(/C=N\NC(=O)COc2ccc(Cl)cc2Br)cc1	-9.17%
COc1ccc(C(=O)Nc2cccc(S(C)(=O)=O)c2)cc1	-0.33%

Compound	inhibition
COc1ccc(/C=C(\C#N)C(=O)ONC2=NCCCCC2)cc1	-4.23%
CCN(c1ccccc1)S(=O)(=O)c1cccc(C(=O)O)c1	-3.46%
Cc1onc(-c2ccccc2Cl)c1C(=O)OCC(=O)c1ccccc1	88% (active)
CN(C)CCCN(C(=O)COc1ccccc1)c1nc2c(Cl)cccc2s1	1.9%
CCOC(=O)C1(Cc2ccccc2C(F)(F)F)CCN(C(=O)c2cc(C)n(C)n2)CC1	5.02%
Cn1c(=O)c2c(ncn2CC(COCc2ccccc2Cl)OCc2ccccc2Cl)n(C)c1=O (stereo not drawn)	96.2% (active)
CCC1CCCCN1CCCNC(=O)Cn1nc(-c2ccccc2)ccc1=O (stereo not drawn)	-4.42%
O=C(Nc1ccc(Cl)cn1)c1ccc2c(c1)OCCO2	-10.2%
Cc1noc(C)c1S(=O)(=O)N(CC(=O)NCc1ccc(Cl)cc1)c1ccc2c(c1)OCO2	-4.31%
N#CC1(C#N)C(C(=O)C23CC4CC(CC(C4)C2)C3)C12CCOCC2 (stereo not drawn)	4.33%
CN(CCN1CCOCC1)Cc1nc(-c2ccc3c(c2)OCO3)no1	39.3%
O=[N+]([O-])c1cccc(Nc2c3ccccc3nc3ccccc23)c1	69.1% (active)
CN1CCN(CC#CCC2(O)c3ccccc3-c3ccccc32)CC1	-6.57%
COc1ccc(-c2nn(-c3ccccc3)cc2C(=O)Nc2nccs2)cc1OC	21.8%
CCC(C)(C)NC(=O)/C=C/c1cc(OC)c(OC)c(S(=O)(=O)N2CCc3ccccc32)c1	-8.31%
CC(C)C(NC(=O)C1CCC(C(C)(C)C)CC1)C(=O)NCCCN1CCCCC1 (stereo not drawn)	4.42%
COc1cc(C)c(Cl)cc1S(=O)(=O)n1ccnc1	80.5% (active)
CCCn1c(N)c(C(=O)CSc2nc3ccccc3c(=O)n2-c2ccc(OC)cc2)c(=O)[nH]c1=O	-3.93%
Cc1ccc(N(C(=O)Cc2cccs2)C(C(=O)NCC2CCCO2)c2ccncc2)cc1 (stereo not drawn)	3.99%
CC(=O)C1(C)N(O)C(C)(C)C(c2cccs2)=[N+]1[O-] (stereo not drawn)	-4.97%
O=C(c1ccc2c(c1)C(=O)N(c1ccc(Cl)cc1)C2=O)N1CCN(c2ccccn2)CC1	-5.18%
O=C(COc1ccc(-c2ccccc2)cc1)NN=C1CCCC1	-3.72%
COC(=O)c1ccccc1NC(=O)C1CC(=O)N(c2ccc(OC)cc2)C1 (stereo not drawn)	-10.5%
O=C(O)Cc1sc(-c2ccccc2)nc1-c1cccs1	-7.68%
CCCCC(CCC(=O)Nc1ccc(C(=O)OCC)cc1)C(=O)O (stereo not drawn)	-9.84%

Compound	inhibition
COc1ccc(CNC(=O)CCCn2nc(C)c([N+](=O)[O-])c2C)cc1	-8.33%
CC(=O)NC(CC(=O)O)c1ccc(F)cc1 (stereo not drawn)	-5.31%
C/C(=N\Nc1nc(Nc2ccccc2)nc(N2CCOCC2)n1)c1cccs1	5.71%
Cc1nc2cc(NC(=O)NC3CC3)ccc2n1C	-6.22%
CCN(CCn1cccn1)C(=O)CC1C(=O)NCCN1Cc1cccc(OC)c1OC (stereo not drawn)	5.31%
Cc1cccc(OCCC(=O)Nc2cc(S(=O)(=O)N3CCCCC3)ccc2N2CCOCC2)c1	22%
O=[N+]([O-])/C(N=Nc1ccccc1)=N\Nc1ccccc1	0.84%
OC(COCC1COc2ccccc2O1)CN1CCN(c2ccc(F)cc2)CC1 (stereo not drawn)	12%
CNC(=O)c1[nH]cnc1C(=O)N[C@@H](CC(C)C)C(=O)OC(C)(C)C	-2.24%
Cc1c(CN2CCCCC2)c(O)n(CCO)c(=O)c1C#N	3.34%
CCc1c(O)nc(SCC(=O)N2CCCCC2)n(-c2ccccc2C)c1=O	1%
Cc1cccc(CN2CCN(Cc3cnn(-c4ccccc4F)c3)CC2CCO)n1 (stereo not drawn)	3.31%
CC/C(Cc1ccccc1)=N/NC(=O)CCn1nnc2ccccc21	-2.64%
COc1ccc(/C=C/C(=O)NC(=S)NN2CCCCC2c2cccnc2)cc1 (stereo not drawn)	69.9% (active)
O=C(Nc1ccncc1)c1cc(-c2ccccn2)nc2ccc(Br)cc12	2.98%
CC(C)NC(=O)NC(=O)CSc1nnc(-c2ccccc2F)n1N	-1.13%
CCCNS(=O)(=O)c1ccc2c(c1)CCCN2C(C)=O	-1.63%
COc1cccc(/C=N/Nc2cc(C)nc(-c3ccccc3O)n2)c1O	71.2% (active)
COc1cccc(CC(=O)N2CCCC(CCC(=O)N3CCN(c4ccccn4)CC3)C2)c1 (stereo not drawn)	8.58%
CC1=CC2=NC(=O)CC(C)(C(=O)N(CC(=O)NC(C)(C)C)Cc3ccccc3)N2C=C1 (stereo not drawn)	-6.31%
C/C(Cn1nnc2ccccc21)=N\OC(=O)c1cc(F)c(F)cc1Cl	2.7%
Cc1c(-c2ccccc2)n[nH]c1C(=O)N=Nc1c(O)[nH]c2ccccc12	4.35%
COc1ccc(S(=O)(=O)N2CCCCC2)cc1Br	-0.43%
Cc1ccc(-n2ncc3c2ncn2nc(-c4ccco4)nc32)c(C)c1	-2.03%
C=CCn1c(C)cc(C2=NNC(=NCC)SC2)c1C	58.5% (active)

Compound	inhibition
COc1cccc2cc(S(=O)(=O)c3ccc(C)cc3)/c(=N/NS(=O)(=O)c3ccc(C)cc3)oc12	-0.64%
O=C(Cc1ccccc1)N1CCN(S(=O)(=O)c2ccc([N+](=O)[O-])cc2)CC1	5.24%
CCOC(=O)Cc1csc(NC(=O)CSc2ccc(Br)cc2)n1	77.7% (active)
COc1ccc(OC)c(NC(=O)CCN2CCC(C)CC2)c1	1.65%
Cc1cc(N2CCN(S(=O)(=O)c3ccc(C)c(C)c3)CC2)c2ccccc2n1	98.6% (active)
Cc1cccc(CSc2nc3c(c(=O)n2C)SCC3)c1	7.35%
S=c1ccc2ccccc2[nH]1	-8.39%
CCOc1ccccc1NC(=O)Nc1cc(OC)ccc1OC	-3.92%
CCOc1ccc(C(CC(=O)O)n2cnnn2)cc1OC (stereo not drawn)	-5.12%
OCCC1CN(Cc2ccc3nsnc3c2)CCN1C1CCCC1 (stereo not drawn)	20.1%
CCN1C(=O)/C(=C\N2CCN(c3ccccc3)CC2)SC1=S	0.18%
CC(C)(C)c1nc(NCC2CCCO2)c2nnn(Cc3ccccc3)c2n1 (stereo not drawn)	2.46%
Cc1cc(F)ccc1S(=O)(=O)Nc1ncnc2scc(-c3ccc(F)cc3)c12	64.1% (active)
N#C/C=C\Oc1ccc(Cl)cc1N	67.9% (active)
COc1cccc(OC)c1C(=O)Nc1ccc(N2CCCCC2)cc1	-1.53%
CC(C)(C)OC(=O)N/N=C/c1cn(-c2ccccc2)nc1-c1cccnc1	21.8%
Cn1nc(-c2ccccc2)c(-c2nc(-c3ccc(Cl)cc3)no2)c1Cl	-4.1%
COc1ccc(/C=C/C(=O)c2ccc(OC)cc2O)cc1	7.64%
COCCn1c(-c2ccc(OC)c(OC)c2)nc2ccccc21	11.3%
COc1ccc(C2CC(c3ccccc3)=NN2C(=O)c2ccc(Cl)c([N+](=O)[O-])c2)cc1 (stereo not drawn)	31.9%
O=C(O)c1cccc(NC(=S)N/N=C/c2c[nH]c3ccccc23)c1	-4.34%
COc1ccccc1CNC(=O)CNC(=O)c1cn(-c2ccccc2OC)c(=O)c2ccccc12	-2.45%
CN(C)c1ccc2c(=O)[nH][nH]c(=O)c2c1	-5.2%
